What was measured:
Assay in all cases: PBM binding z-score (relative to random genomic background probes); higher = stronger binding; sequences stand for … in GC…GCGATTGACAGCGTAGAATGAAGG
[1] = system: FXR:RXRa (NR concentration 270 nM, RXRa partner concentration 90 nM)
Outline: (§1)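 On custom Agilent 4×180K arrays, double-stranded probes with 34-nt variable regions carried direct-repeat seeds, single-nucleotide variants, half-site ablations or random human genomic background. Ligand-free nuclear receptor dimers were applied for 1 h, and binding was read with antibodies against each partner (one per run). Binding z-scores come from regression-normalized fluorescence, with the random background probes as reference.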

[2] = system: LXRa:RXRa (NR concentration 270 nM, RXRa partner concentration 90 nM)
Outline: as §1

[3] = system: LXRa homodimer (NR concentration 270 nM)
Outline: as §1

[4] = system: LXRb:RXRa (NR concentration 270 nM, RXRa partner concentration 90 nM)
Outline: as §1

[5] = system: LXRb homodimer (NR concentration 270 nM)
Outline: as §1

[6] = system: PPARa:RXRa (NR concentration 270 nM, RXRa partner concentration 90 nM)
Outline: as §1

[7] = system: PPARg:RXRa (NR concentration 180 nM, RXRa partner concentration 90 nM)
Outline: as §1

[8] = system: PPARg:RXRa 270nM:90nM, anti-RXR (NR concentration 270 nM, RXRa partner concentration 90 nM)
Outline: as §1

[9] = system: PPARg:RXRa 30nM:10nM, anti-RXR (NR concentration 30 nM, RXRa partner concentration 10 nM)
Outline: as §1

[10] = system: PPARg:RXRa 90nM:30nM, anti-RXR (NR concentration 90 nM, RXRa partner concentration 30 nM)
Outline: as §1

[11] = system: PPARg:RXRa DBDmut IVT, anti-RXR (DBD mutation: RXRa K156A/R161A, NR concentration 270 nM, RXRa partner concentration 90 nM)
Outline: as §1

[12] = system: PPARg:RXRa IVT, anti-PPARg (NR concentration 270 nM, RXRa partner concentration 90 nM)
Outline: as §1

[13] = system: PPARg DBDmut:RXRa IVT, anti-PPARg (DBD mutation: PPARg1 K132A/R137A, NR concentration 270 nM, RXRa partner concentration 90 nM)
Outline: as §1

[14] = system: PPARg DBDmut IVT, anti-PPARg (DBD mutation: PPARg1 K132A/R137A, NR concentration 270 nM)
Outline: as §1

[15] = system: PPARg homodimer (NR concentration 180 nM)
Outline: as §1

[16] = system: PXR:RXRa (NR concentration 270 nM, RXRa partner concentration 90 nM)
Outline: as §1

[17] = system: PXR homodimer (NR concentration 270 nM)
Outline: as §1

[18] = system: RARa:RXR (NR concentration 270 nM, RXRa partner concentration 90 nM)
Outline: as §1

[19] = system: RARa homodimer (NR concentration 270 nM)
Outline: as §1

[20] = system: RARb:RXRa (NR concentration 270 nM, RXRa partner concentration 90 nM)
Outline: as §1

| Sequence | PBM binding z-score [1] | PBM binding z-score [2] | PBM binding z-score [3] | PBM binding z-score [4] | PBM binding z-score [5] | PBM binding z-score [6] | PBM binding z-score [7] | PBM binding z-score [8] | PBM binding z-score [9] | PBM binding z-score [10] | PBM binding z-score [11] | PBM binding z-score [12] | PBM binding z-score [13] | PBM binding z-score [14] | PBM binding z-score [15] | PBM binding z-score [16] | PBM binding z-score [17] | PBM binding z-score [18] | PBM binding z-score [19] | PBM binding z-score [20] |
| --- | --- | --- | --- | --- | --- | --- | --- | --- | --- | --- | --- | --- | --- | --- | --- | --- | --- | --- | --- | --- |
| TCTAGGTGGTCACGGAGGTCACACACGACGGGTA | 3.81 | 3.68 | 2.06 | 3.28 | 0.0895 | 4.01 | 3.58 | 4.2 | 3.06 | 3.96 | 1.88 | 4.12 | 0.705 | 0.508 | 2.75 | 4.44 | 0.948 | 4.51 | 1.02 | 3.84 |
| CCGACTGGGGCAGAAAGGGTACCATACCATCCGG | -0.642 | -0.505 | -0.574 | -0.581 | -1.48 | 0.209 | 0.831 | 0.193 | -0.692 | 0.0495 | 0.57 | 0.77 | -0.394 | -1.37 | -0.287 | -0.615 | -0.768 | -0.429 | -0.298 | 0.605 |
| CTACCATGGTGAACAAGGTCGTTGATTACTATTC | 0.251 | 0.452 | 0.165 | 1.23 | -0.219 | 1.07 | 0.161 | 0.378 | -0.000193 | 0.175 | 0.666 | 0.434 | 0.343 | 0.226 | 0.387 | 1.56 | 0.655 | 1.43 | 0.262 | 0.627 |
| TAGCCTAGGTGATGGGCCAGTATACCACGCGAAC | -0.85 | -0.73 | -0.59 | -0.909 | -0.955 | -0.386 | 0.501 | 0.427 | -0.547 | -0.0568 | -0.692 | 0.25 | -0.775 | -0.847 | -0.49 | -0.714 | -0.807 | -0.895 | -1.38 | -0.281 |
| ACTAGCAGGCCAAGGGTCACGCAAGATTAGTCCG | 3.81 | 3.6 | 0.279 | 3.53 | -0.566 | 5.24 | 9.04 | 7.85 | 7.41 | 7.99 | 1.52 | 4.53 | 0.585 | -0.153 | 2.62 | 4.25 | -0.0194 | 5.33 | 0.787 | 4.2 |
| GCTGCTAGTTCAGGTTGGTCAGCTAACGGGTACG | -0.234 | -0.0295 | -0.196 | -0.351 | -0.495 | -0.285 | -0.479 | -0.127 | -0.906 | -0.226 | -0.103 | -0.56 | -0.826 | -0.845 | -0.918 | -0.166 | 0.0964 | -0.23 | -0.341 | 1.01 |
| GCTAGTTGGTCCGTAAAAGGTCACACACCGGTCG | 3.14 | 4.48 | 3.93 | 3.92 | 0.618 | 4.14 | 1.33 | 3.29 | 0.779 | 2.39 | 0.234 | 1.86 | 0.724 | 0.195 | 2.89 | 4.94 | 1.12 | 5.63 | 1.86 | 3.99 |
| TCTGGGAGGACACGAAGGTCAGAGCTTTCCAGAG | 1.36 | 1.16 | 0.204 | 1.3 | -0.86 | 1.81 | 0.579 | 1.36 | 1.51 | 1.53 | 1.04 | 0.947 | -0.643 | -0.716 | 1.05 | 1.99 | 0.818 | 2.19 | 0.238 | 3.28 |
| CCTATTAGTTGACCATAAGGGCAACGGAAGCTCG | 0.826 | 0.337 | 0.454 | 0.234 | 0.609 | 0.552 | 0.455 | 0.511 | 0.321 | 0.476 | 0.458 | 0.449 | 0.427 | 0.782 | 2.06 | 0.568 | 0.623 | 0.736 | 1.45 | 1.54 |
| AGAATGAGGTTATACGTAGATAAGGGAAGAAAGT | 2.05 | 1.86 | -0.00161 | 1.56 | 0.00672 | 3.3 | 2.47 | 2.07 | 1.02 | 1.67 | 2.89 | 2.2 | 1.07 | 1.1 | 0.963 | 1.17 | 0.795 | 1.65 | 0.439 | 1.37 |
| CGAACTAGGTCAAGGGCAGTGAATCTCCGCACGC | 3.56 | 2.14 | -0.0571 | 1.21 | -0.428 | 4.64 | 8.03 | 6.75 | 4.74 | 6.89 | 7.67 | 8.29 | 1.07 | 0.971 | 1.46 | 1.14 | -0.131 | 1.86 | -0.096 | 4.13 |
| CGTCAAAGTTCAACTAAAGTAACGTAAAGCACGC | 6.66 | 6.26 | 3.94 | 4.14 | 2.66 | 4.93 | 5 | 5.38 | 2.2 | 4.09 | 0.164 | 2 | 1.4 | 1.46 | 3.19 | 4.82 | 3.3 | 4.03 | 2.17 | 5.28 |
| TCTGCTAGGTCAGTTGGTCAGCGAACGAGCTGCC | 1.05 | 0.587 | -0.495 | 0.166 | 0.433 | 1.57 | 0.47 | 1.87 | 1.06 | 1.38 | 2.76 | 3.21 | -0.0304 | 0.518 | 0.0639 | 0.0473 | -0.82 | 0.461 | -1.14 | 3.55 |
| CGAACTAGGGCAAGGACAGTGAATCTCCGCACGC | 0.00807 | -0.366 | 0.0437 | -0.81 | -0.814 | 1.76 | 2.96 | 3.03 | 0.479 | 1.87 | 7 | 6.14 | 0.631 | -0.116 | -0.153 | -0.332 | -0.43 | -0.371 | -0.534 | 1.59 |
| TCTCGGAGGACACGAAGGTCTGAGCTTTCCAGAG | -0.23 | -0.358 | -1.07 | -0.541 | -1.44 | 0.131 | -0.309 | 0.641 | 1.91 | 1.38 | 1.12 | -0.0413 | -0.829 | -1.69 | -0.904 | -0.33 | -0.787 | 0.107 | -1.21 | 1.46 |

Source: the supplement of paper PMC6555819
